This passage reports binding signal results from PMC12136788.

Numbering of substitutions follows the chain as printed. Whole data set: some 5,800 sequences, median “enrichment r” near 0.68, cut for the highest 2% near 11. This is one part of a sample in which the highest values are shown more often than they occur.

B1: chr1:17067933:17068034:-|3pUTR|ENSG00000117115|msi1|FALSE|unique (ssRNA)
RNA: GGGAGUUCUACAGUCCGACGAUCACAUAAGGACCCUGGCCUACCCUCCAGCCCAACAGCCAGUUCUGGGUCAGCUGCCAACUUAGGGGUGGUUUGAUUAUCCCAUUGAAAUUCACCAGUGCCUUUGCCAAAGACCCUCUCAUUCAACAGAGGAUUGAGCAUCA
B2: chr12:104760787:104760888:+|3pUTR|ENSG00000171310|unk|FALSE|unique (ssRNA)
RNA: GGGAGUUCUACAGUCCGACGAUCUUCUUUUCUAAUGGCAUUGAAACUUUAAAAAAAAUGGAUUCAACUGUUUUUGCAGAAUGUAGAAAGUAUUCUGUGUCCUUGGUUAAAGAAAUCCACUUGUGAAGUGUGCCUGGAAAAUGACAACAGAGGAUUGAGCAUCA
B3: chr19:811491:811550:+|3pUTR|ENSG00000011304|msi1_unk|FALSE|overlapping (ssRNA)
RNA: GGGAGUUCUACAGUCCGACGAUCUAGCAAUAUUUCCAGUUGACCAAAUAUUCUAAUCUUUUUUCAUUUAUAUGCAAAAGAAAUAGUUUUAAGUAACUUUUUAUAGCAAGAUGAUACAAUGGUAUGAGUGUAAUCUAAACUUCCCAACAGAGGAUUGAGCAUCA
B4: chr7:111727939:111728040:-|3pUTR|ENSG00000128512|unk|FALSE|unique (ssRNA)
RNA: GGGAGUUCUACAGUCCGACGAUCAAGUGGUAAAUAGUGAUAAAGACUCCUUUUGUACCUUUUUAUGUUCACUUUUUUUUAUAUAGUUUAAUCUUAAAACCAAUACGAUAUUGUCAAACGAUACAAUGUGUGACAAUGUUGUAUCAACAGAGGAUUGAGCAUCA
B5: chr7:123541454:123541562:-|3pUTR|ENSG00000128609|unk|FALSE|unique (ssRNA)
RNA: GGGAGUUCUACAGUCCGACGAUCUCCAUAGUGUCAUUUUAUUUUAGUCAUUAUUGAAUUAUACCAUUUACUCUGUUUUCUUAUAGUCUUAAUUUUAUUAUAUUUUGUUGUUACUGUAUUAUAUUUGAAAACCUUCAAAUUAGACAACAGAGGAUUGAGCAUCA
B6: chr7:123541454:123541562:-|3pUTR|ENSG00000128609|unk|total|mutant (ssRNA)
RNA: B5 RNA with U28C, A29C, U44C, A45C, U83C, A84C, U140C, A141C
B7: chr6:11183298:11183399:-|3pUTR|ENSG00000111859|msi1|total|mutant (ssRNA)
RNA: GGGAGUUCUACAGUCCGACGAUCACAUUUCACAUUUUUAAAACCAAAUGUUCAAUCUGUAUUACUCUUUGCCGUCUUGUAUGCCGAGGCUAUUUUUAAAUCAUUAAAUUUUCCGAUCUCUGUUUUCACCGCCACUGGGUUUUCCAACAGAGGAUUGAGCAUCA
B8: chr10:117282838:117282939:-|3pUTR|ENSG00000165650|unk|FALSE|bound_elsewhere (ssRNA)
RNA: GGGAGUUCUACAGUCCGACGAUCCCCCUUGUGUUAUUUUUCUUCCUCUUGGUUUUUGAAUUAGUGUUAAAUAGAAUACUGUCUAGAUUCUUAAAAUAUUUUCAUUUCCAUCAUGGUUAUAACAAAUUUGCUGCAUGCCCAAACCAACAGAGGAUUGAGCAUCA
B9: chr17:80395157:80395266:+|3pUTR|ENSG00000173821|unk|FALSE|bound_elsewhere (ssRNA)
RNA: GGGAGUUCUACAGUCCGACGAUCCUUCAAAGCCUUAACUGUCAAAUCUUGCAUUAUCUUGUUUGUACAGAAAUAUACUGGCCUAGCAGAGGCAAAAAAAAAAAAAAUGAAUUUUAUUUUACUUGUCACACCUGUCUUAAUAAACAACAGAGGAUUGAGCAUCA
B10: chr7:111727939:111728040:-|3pUTR|ENSG00000128512|unk|total|mutant (ssRNA)
RNA: B4 RNA with U34C, A35C, U83C, A84C
B11: ENSG00000033178:stop:overlap|stop_codon|ENSG00000033178|stop_codon|NA|stop_codon (ssRNA)
RNA: GGGAGUUCUACAGUCCGACGAUCCUAUUGAAAUUUAUGGCUGUCCGAAUAUUUGUUUGUUAAUACAUAAGUGUUCUGUAUAUUAGUAUUCUCUUAUCCUUCACAUCCAGCUUUGCUACUCUGUGGCAUUAGACAACUUUUUUCCAACAGAGGAUUGAGCAUCA
B12: chr5:159157431:159157536:-|3pUTR|ENSG00000145860|unk|FALSE|bound_elsewhere (ssRNA)
RNA: GGGAGUUCUACAGUCCGACGAUCCAAAAAGUGUUUUUCAGACCUCGGUAUUCCUAAUGUGGGAUGUGACUUUAUUUUAUUUUUAGUAGCAAAUUUGGAUGUAGACUGACAGACAUAGCUGAAUGUCUUAAUAAAUUUAAAUUUCAACAGAGGAUUGAGCAUCA
B13: chr5:159157431:159157536:-|3pUTR|ENSG00000145860|unk|total|mutant (ssRNA)
RNA: B12 RNA with U83C, A84C, U86C, A87C, U101C, A102C, U115C, A116C
B14: chr2:227556236:227556337:+|3pUTR|ENSG00000173744|msi1|FALSE|bound_elsewhere (ssRNA)
RNA: GGGAGUUCUACAGUCCGACGAUCUGUUGAAUGCCUUUUUGCAAUGAUGACUGAGUUGUUAUCAUAGUAUUUUAAAACCUGUAUAGUGUUUUAGACUUGUUAAAACAUUGCUGUCUAGUGUACAUCUAGCUAAAAGUGUGGUUUCAACAGAGGAUUGAGCAUCA

In the test the target is T1, UNK ZnF1-6 (called full-length) (human, UniProt Q9C0B0 30-357).
T1 sequence: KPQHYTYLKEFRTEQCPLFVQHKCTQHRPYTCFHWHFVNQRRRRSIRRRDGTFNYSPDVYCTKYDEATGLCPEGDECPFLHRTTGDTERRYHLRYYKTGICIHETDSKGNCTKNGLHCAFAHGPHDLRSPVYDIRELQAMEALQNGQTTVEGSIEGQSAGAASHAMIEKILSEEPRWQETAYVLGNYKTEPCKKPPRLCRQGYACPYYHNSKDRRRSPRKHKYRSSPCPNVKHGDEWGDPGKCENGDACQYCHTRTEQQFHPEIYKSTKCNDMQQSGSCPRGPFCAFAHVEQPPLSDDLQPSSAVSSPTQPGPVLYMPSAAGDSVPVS
In words: nsRBNS (natural sequence RNA bind-n-seq); RBNS binding buffer (assumed for nsRBNS): 25 mM Tris pH 7.5, 150 mM KCl, 3 mM MgCl2, 0.01% Triton X-100, 500 ug/ml BSA, 20 U/ml SUPERase-In, 4 C; UNK is unkempt and MSI1 is Musashi-1; names of the RNAs are library labels; protein concentration not given here; high values mean tight binding.
Molecule B1 registered a binding signal of 0.896 enrichment R.
B2 showed a binding signal of 0.431 enrichment R.
The same measure for B3: 0.832 enrichment R; for B4: 21.5 enrichment R; for B5: 150 enrichment R.
The same measure for B6: 17 enrichment R.
Consider B7, for which the binding signal came to 1.08 enrichment R.
The figure for B8 is 3.48 enrichment R.
With B9, the binding signal was determined as 0.564 enrichment R.
B10 returned a binding signal of 2.33 enrichment R.
The same measure for B11: 0.919 enrichment R; for B12: 11.8 enrichment R; for B13: 0.813 enrichment R.
The same measure for B14: 0.596 enrichment R.
